In PubChem BioAssay AID1159580 (chemical genetic matrix, 2015):
About 2,000 (36%) of roughly 5,500 compounds were called active. Not shown: some 18% with an inconclusive outcome. No stated cut-off is given here; in the data, active means normalized growth mostly below about 0.91 (no sharp cut-off); inconclusive means no clear call, values can overlap the other calls; inactive means mostly above about 0.92. The list shows a part of the results.

Experiment: chemical genetic growth profiling, strain panel (AID 1159580);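 further: tested at 20 µM; growth read once vehicle control cultures reached saturation at 30 °C; 1 = growth at the plate median or of vehicle wells; lower values mean less growth of the strain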
Settings: S. cerevisiae deletion strains, growth OD

Measured: normalized growth

COC(=O)c1c(C)cc(O)cc1O
inactive: locus YAL021C, strain ccr4, active compounds read low 1.02 | locus YAL026C, strain drs2, active compounds read low 1 | locus YAL030W, strain snc1, active compounds read low 1 | locus YBL061C, strain skt5, active compounds read low 1.02 | locus YBR009C, strain hhf1, active compounds read low 1 | locus YBR023C, strain chs3, active compounds read low 1.01 | locus YBR171W, strain sec66, active compounds read low 1 | locus YBR231C, strain swc5, active compounds read low 1.01 | locus YBR279W, strain paf1, active compounds read low 1.02 | locus YCL011C, strain gbp2, active compounds read low 1.01 | locus YCL016C, strain dcc1, active compounds read low 1.01 | locus YCL061C, strain MRC1, active compounds read low 1.01 | locus YCL069W, strain vba3, active compounds read low 0.999 | locus YCR088W, strain abp1, active compounds read low 0.994 | locus YDL005C, strain med2, active compounds read low 1.01 | locus YDL040C, strain nat1, active compounds read low 1 | locus YDR001C, strain nth1, active compounds read low 0.998 | locus YDR069C, strain doa4, active compounds read low 1.01 | locus YDR137W, strain rgp1, active compounds read low 1 | locus YDR159W, strain sac3, active compounds read low 1.02 | locus YDR195W, strain ref2 1.05 | locus YDR297W, strain sur2, active compounds read low 1.01 | locus YDR334W, strain swr1, active compounds read low 1.01 | locus YDR335W, strain msn5, active compounds read low 1.01 | locus YDR392W, strain spt3, active compounds read low 0.978 | locus YEL003W, strain gim4, active compounds read low 1.01 | locus YEL037C, strain rad23, active compounds read low 1.01 | locus YEL061C, strain CIN8 (second series), active compounds read low 1.01 | locus YER015W, strain faa2, active compounds read low 1 | locus YER016W, strain bim1, active compounds read low 1.01 | locus YER111C, strain swi4, active compounds read low 1.03 | locus YER155C, strain BEM2 (second series), active compounds read low 0.995 | locus YFR010W, strain ubp6, active compounds read low 1.02 | locus YGL167C, strain pmr1, active compounds read low 1.01 | locus YGL173C, strain kem1, active compounds read low 1.02 | locus YGL227W, strain vid30, active compounds read low 1 | locus YGL240W, strain doc1, active compounds read low 1 | locus YGL253W, strain hxk2, active compounds read low 1.01 | locus YHR013C, strain ard1, active compounds read low 1.03 | locus YHR027C, strain rpn1, active compounds read low 1.02 | locus YHR030C, strain SLT2, active compounds read low 0.994 | locus YHR079C, strain IRE1, active compounds read low 0.996 | locus YHR142W, strain chs7, active compounds read low 1 | locus YJL092W, strain hpr5, active compounds read low 0.998 | locus YJL095W, strain BCK1 (second series), active compounds read low 1 | locus YJL095W, strain BCK1, active compounds read low 0.984 | locus YJL115W, strain asf1, active compounds read low 1.01 | locus YJL129C, strain trk1, active compounds read low 1 | locus YJL154C, strain vps35, active compounds read low 1.01 | locus YJL164C, strain tpk1, active compounds read low 1.01 | locus YJL166W, strain qcr8, active compounds read low 0.998 | locus YJL187C, strain SWE1, active compounds read low 1.01 | locus YJR066W, strain TOR1, active compounds read low 0.948 | locus YKL160W, strain elf1, active compounds read low 1 | locus YKR026C, strain gcn3, active compounds read low 1 | locus YKR091W, strain srl3, active compounds read low 1.01 | locus YLL001W, strain dnm1, active compounds read low 1.02 | locus YLL026W, active compounds read low 0.996 | locus YLL041C, strain sdh2, active compounds read low 1.01 | locus YLR027C, strain aat2, active compounds read low 1.01 | locus YLR113W, strain HOG1, active compounds read low 1.03 | locus YLR221C, strain rsa3, active compounds read low 0.999 | locus YLR258W, strain gsy2, active compounds read low 1.01 | locus YLR262C, strain YPT6 (second series), active compounds read low 0.985 | locus YLR320W, strain mms22, active compounds read low 1.01 | locus YLR342W, strain FKS1, active compounds read low 1.01 | locus YLR357W, strain rsc2, active compounds read low 1.03 | locus YLR370C, strain arc18, active compounds read low 0.992 | locus YLR384C, strain iki3, active compounds read low 1.01 | locus YML120C, strain ndi1, active compounds read low 0.993 | locus YMR058W, strain fet3, active compounds read low 1.01 | locus YMR125W, strain sto1, active compounds read low 1.02 | locus YMR129W, active compounds read low 1.01 | locus YMR205C, strain PFK2, active compounds read low 1.01 | locus YMR231W, strain pep5, active compounds read low 1.01 | locus YNL071W, strain lat1, active compounds read low 0.987 | locus YNL183C, strain NPR1, active compounds read low 0.917 | locus YNL209W, strain ssb2, active compounds read low 1.01 | locus YNL248C, strain rpa49, active compounds read low 1.01 | locus YNL322C, strain KRE1 (second series), active compounds read low 1 | locus YNR049C, strain mso1, active compounds read low 1 | locus YOR001W, strain rrp6, active compounds read low 1 | locus YOR070C, strain gyp1, active compounds read low 1 | locus YOR080W, strain dia2, active compounds read low 1.01 | locus YOR083W, strain WHI5, active compounds read low 1.01 | locus YOR106W, strain vam3, active compounds read low 0.999 | locus YOR231W, strain MKK1, active compounds read low 0.987 | locus YOR265W, strain rbl2, active compounds read low 0.999 | locus YOR270C, strain vph1, active compounds read low 0.961 | locus YOR290C, strain snf2, active compounds read low 1.01 | locus YPL051W, strain arl3, active compounds read low 1 | locus YPL078C, strain atp4, active compounds read low 0.999 | locus YPL106C, strain sse1, active compounds read low 0.982 | locus YPL240C, strain hsp82, active compounds read low 0.996 | locus YPL256C, strain CLN2, active compounds read low 1.01
